What all share (experiment): PBM binding z-score (relative to random genomic background probes); higher = stronger binding; sequences stand for … in GC…GCGATTGACAGCGTAGAATGAAGG
Assay [1] deals with FXR:RXRa (NR concentration 270 nM, RXRa partner concentration 90 nM). The procedure, abridged:
(§1)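 Regression normalization was applied to scanned fluorescence from custom Agilent 4×180K protein-binding microarrays. Before scanning, arrays were incubated 1 h with ligand-free nuclear receptor dimers, and binding was detected with antibodies against each partner (one per run). Binding z-scores use the random background probes as reference.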

For assay [2], the system named is LXRa:RXRa (NR concentration 270 nM, RXRa partner concentration 90 nM). The procedure, abridged: as §1
Assay [3] concerns LXRa homodimer (NR concentration 270 nM). The procedure, abridged:
as §1

Assay [4] deals with LXRb:RXRa (NR concentration 270 nM, RXRa partner concentration 90 nM). The essentials:
as §1

Assay [5] deals with LXRb homodimer (NR concentration 270 nM). The essentials:
as §1

The subject of assay [6] is PPARa:RXRa (NR concentration 270 nM, RXRa partner concentration 90 nM). The procedure, abridged: as §1
In assay [7] the test system is PPARg:RXRa (NR concentration 180 nM, RXRa partner concentration 90 nM). The procedure, abridged: as §1
For assay [8], the system named is PPARg:RXRa 270nM:90nM, anti-RXR (NR concentration 270 nM, RXRa partner concentration 90 nM). The procedure, abridged:
as §1

In assay [9] the test system is PPARg:RXRa 30nM:10nM, anti-RXR (NR concentration 30 nM, RXRa partner concentration 10 nM). The essentials:
as §1

Assay [10] concerns PPARg:RXRa 90nM:30nM, anti-RXR (NR concentration 90 nM, RXRa partner concentration 30 nM). The procedure, abridged: as §1
The test system of assay [11] is PPARg:RXRa DBDmut IVT, anti-RXR (DBD mutation: RXRa K156A/R161A, NR concentration 270 nM, RXRa partner concentration 90 nM). The procedure, abridged: as §1
Assay [12] has as its system PPARg:RXRa IVT, anti-PPARg (NR concentration 270 nM, RXRa partner concentration 90 nM). The procedure, abridged:
as §1

For assay [13], the system named is PPARg DBDmut:RXRa IVT, anti-PPARg (DBD mutation: PPARg1 K132A/R137A, NR concentration 270 nM, RXRa partner concentration 90 nM). The procedure, abridged:
as §1

Assay [14] deals with PPARg DBDmut IVT, anti-PPARg (DBD mutation: PPARg1 K132A/R137A, NR concentration 270 nM). The procedure, abridged:
as §1

Assay [15] concerns PPARg homodimer (NR concentration 180 nM). The procedure, abridged:
as §1

Assay [16] deals with PXR:RXRa (NR concentration 270 nM, RXRa partner concentration 90 nM). The procedure, abridged: as §1
In assay [17] the test system is PXR homodimer (NR concentration 270 nM). The procedure, abridged:
as §1

Assay [18] concerns RARa:RXR (NR concentration 270 nM, RXRa partner concentration 90 nM). The essentials:
as §1

Assay [19] has as its system RARa homodimer (NR concentration 270 nM). The procedure, abridged:
as §1

The test system of assay [20] is RARb:RXRa (NR concentration 270 nM, RXRa partner concentration 90 nM). The essentials:
as §1

Consider TCTGCTAGGGCAACGATGGTCAGCTAATCTGCTA, for which the PBM binding z-score in assay [1] was -0.264; in assay [2] it was -0.36; in assay [3], -0.78; in assay [4], -0.55; in assay [5], -0.884; in assay [6], 0.0492. Moreover, the PBM binding z-score in [7] turned out to be 0.028; in assay [8], 0.551; in [9], 1.02; in assay [10] it was 0.846; in assay [11] it was 2.18; in assay [12] it was 1.59. In addition, the PBM binding z-score in assay [13] is -0.859; in [14], -1.01; in [15], -1.1; in assay [16] it was -0.375; in assay [17], -0.975; in assay [18], -0.218. Moreover, the PBM binding z-score is -0.818 in [19] and 1.58 in [20].

As to CAAACTATGTCACGAAAGGTCAAAGTCGAATGAC, the PBM binding z-score in assay [1] stood at 5.77; in assay [2], 6.78; in assay [3], 6.81; in assay [4] it was 6.18; in assay [5], 2.79; in assay [6], 6.44. Besides, the PBM binding z-score in [7] is 6.17; in assay [8] it was 5.88; in assay [9], 3.01; in [10], 4.94; in assay [11], 5.09; in assay [12], 5.93. Also, the PBM binding z-score in assay [13] is 3; in assay [14], 0.957; in assay [15] it was 3.47; in assay [16], 6.07; in assay [17] it was 2.12; in [18] it was 6.01. The PBM binding z-score in [19] was 2.87; in assay [20], 4.92.

Regarding GCTCGGAGGCCAAGGTCAGAGCTTTGTCCGTAGA, the PBM binding z-score is 1.41 in assay [1]; 1.03 in assay [2]; -0.427 in [3]; 0.907 in assay [4]; -1.5 in assay [5]; 1.85 in assay [6]. In addition, the PBM binding z-score is 0.0755 in assay [7]; 1.47 in assay [8]; -0.393 in assay [9]; 0.573 in assay [10]; 0.637 in [11]; 0.382 in assay [12]. Also, the PBM binding z-score in assay [13] was -1.23; in assay [14] it was -1.94; in assay [15] it was 1.18; in [16], 1.64; in [17] it was -0.446; in [18], 1.82. For the same sequence, the PBM binding z-score in assay [19] is -1.6; in assay [20], 3.45.

Regarding TCTTGTAGATCAAGCAGGTTAAGAGAGCCTGAGT, the PBM binding z-score was 0.126 in [1]; 0.03 in [2]; -0.729 in assay [3]; 0.145 in assay [4]; -0.665 in assay [5]; 0.53 in assay [6]. Also, the PBM binding z-score in [7] was -0.372; in assay [8], 0.87; in [9] it was 2.06; in [10], 1.55; in assay [11], 1.44; in assay [12], 0.423. For the same sequence, the PBM binding z-score in [13] was -0.603; in assay [14] it was -0.0222; in [15], -0.58; in assay [16], 0.103; in [17], -0.227; in assay [18], -0.116. Further, the PBM binding z-score in [19] was -0.124; in assay [20], 0.0485.

As for CTCGAAGGGTCGGTTGAGGTGAGTATACGGATAA, the PBM binding z-score in [1] was 2.14; in [2], 0.689; in assay [3], -0.0739; in [4], 0.752; in assay [5], -0.256; in assay [6], 1.37. Besides, the PBM binding z-score in assay [7] is 0.221; in [8], 0.4; in assay [9], 0.00814; in assay [10] it was 0.0401; in assay [11] it was -0.575; in assay [12], 0.478. The PBM binding z-score in assay [13] is -0.346; in assay [14], 0.307; in assay [15], 0.548; in assay [16], 1.86; in [17] it was 0.399; in assay [18], 1.32. Further, the PBM binding z-score was -0.148 in [19] and 1.88 in [20].

For ACAGACAGGTGATGAAGGTAACACAGGCTATCAT, the PBM binding z-score in assay [1] was 0.124; in assay [2] it was 0.0165; in [3], -0.085; in assay [4] it was 0.319; in assay [5] it was -0.129; in assay [6], 0.346. For the same sequence, the PBM binding z-score in assay [7] worked out at 1.05; in assay [8] it was 0.295; in [9], 0.205; in assay [10], 0.465; in assay [11], 0.127; in [12], 0.744. Moreover, the PBM binding z-score was 0.824 in assay [13]; 0.414 in assay [14]; 0.26 in [15]; -0.00388 in assay [16]; 0.386 in [17]; 0.0316 in assay [18]. The values for the PBM binding z-score in assay [19] and in [20] were 0.746 and 0.493, respectively.

For ACTTGTTGGTCAGCTGAGGTCACACACAATTCGG, the PBM binding z-score worked out at 3.37 in assay [1]; 3.31 in assay [2]; 2.13 in [3]; 3.51 in assay [4]; 0.632 in assay [5]; 3.79 in assay [6]. The PBM binding z-score in assay [7] was 1.8; in [8], 2.46; in assay [9], 0.673; in assay [10], 1.95; in assay [11], 1.72; in assay [12], 2.7. Further, the PBM binding z-score in [13] worked out at 1.08; in [14], 0.437; in assay [15] it was 2.22; in [16], 5.63; in [17] it was 1.27; in [18] it was 4.54. Also, the results for the PBM binding z-score in assay [19] and in assay [20] were 0.13 and 3.71, respectively.

Source of the values: the supplement of paper PMC6555819.
